For orientation: inhibition means the relative decrease from the control value, in per cent.

In test [1] the target is Protein kinase C gamma type (Homo sapiens) (UniProt P05129). Conditions: at 1 µM.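 Also: each value is an averaged percent inhibition of the enzyme.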
Test [2] concerns the target T1, Protein kinase C iota type (Homo sapiens) (UniProt P41743).
T1 sequence (whole entry): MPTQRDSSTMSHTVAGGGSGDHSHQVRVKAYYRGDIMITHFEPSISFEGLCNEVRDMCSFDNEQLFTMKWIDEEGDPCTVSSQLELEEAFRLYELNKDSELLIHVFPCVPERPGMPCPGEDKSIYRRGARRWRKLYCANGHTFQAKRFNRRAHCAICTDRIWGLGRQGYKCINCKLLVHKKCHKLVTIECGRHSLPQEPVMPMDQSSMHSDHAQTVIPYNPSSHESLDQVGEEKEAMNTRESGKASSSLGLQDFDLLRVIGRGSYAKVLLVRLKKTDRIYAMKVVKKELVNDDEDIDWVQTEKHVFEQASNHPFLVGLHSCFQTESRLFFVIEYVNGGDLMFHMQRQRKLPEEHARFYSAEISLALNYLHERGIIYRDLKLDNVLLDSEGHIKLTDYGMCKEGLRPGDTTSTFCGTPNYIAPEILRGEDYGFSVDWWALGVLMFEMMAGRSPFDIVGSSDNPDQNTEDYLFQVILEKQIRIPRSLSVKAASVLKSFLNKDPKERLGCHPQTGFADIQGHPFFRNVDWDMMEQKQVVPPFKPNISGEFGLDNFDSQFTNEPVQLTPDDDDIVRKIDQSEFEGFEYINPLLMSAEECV
Conditions: at 0.1 µM.

Test [3] has as its target T1, Protein kinase C iota type (Homo sapiens). Conditions: at 1 µM.
Test [4] addresses Protein kinase C theta type (Homo sapiens) (UniProt Q04759). Particulars: at 0.1 µM.
Test [5] shares this target. Conditions: at 1 µM.
Test [6] has as its target Protein kinase C beta type (Homo sapiens) (UniProt P05771). Particulars: at 0.1 µM.
Test [7] has the same target. Particulars: at 1 µM.
The target of test [8] is T2, Serine/threonine-protein kinase D1 (Homo sapiens) (UniProt Q15139).
T2 sequence (whole entry): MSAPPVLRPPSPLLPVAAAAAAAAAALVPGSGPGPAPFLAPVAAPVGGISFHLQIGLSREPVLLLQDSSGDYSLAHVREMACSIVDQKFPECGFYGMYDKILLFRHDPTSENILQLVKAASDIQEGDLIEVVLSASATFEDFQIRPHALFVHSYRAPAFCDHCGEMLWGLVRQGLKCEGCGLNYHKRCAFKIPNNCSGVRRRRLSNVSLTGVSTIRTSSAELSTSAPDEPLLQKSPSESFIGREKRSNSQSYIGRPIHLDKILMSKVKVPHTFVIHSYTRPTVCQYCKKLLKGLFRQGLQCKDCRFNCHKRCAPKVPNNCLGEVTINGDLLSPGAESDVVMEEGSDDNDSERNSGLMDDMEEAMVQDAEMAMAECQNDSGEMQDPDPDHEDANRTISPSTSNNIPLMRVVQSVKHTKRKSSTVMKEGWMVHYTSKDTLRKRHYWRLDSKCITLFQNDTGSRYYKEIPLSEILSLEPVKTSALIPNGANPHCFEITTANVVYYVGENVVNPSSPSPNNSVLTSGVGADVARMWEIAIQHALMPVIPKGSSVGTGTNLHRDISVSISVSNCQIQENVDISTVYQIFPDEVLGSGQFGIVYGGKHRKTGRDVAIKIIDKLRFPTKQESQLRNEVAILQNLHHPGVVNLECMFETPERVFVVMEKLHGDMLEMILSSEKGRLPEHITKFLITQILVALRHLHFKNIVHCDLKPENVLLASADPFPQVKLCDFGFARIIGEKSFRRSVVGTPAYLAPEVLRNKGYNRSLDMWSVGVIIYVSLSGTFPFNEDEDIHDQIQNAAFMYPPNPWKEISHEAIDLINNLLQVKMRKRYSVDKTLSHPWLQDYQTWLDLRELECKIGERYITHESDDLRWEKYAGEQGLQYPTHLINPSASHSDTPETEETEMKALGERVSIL
Conditions: at 0.1 µM.

For test [9], the target named is T2, Serine/threonine-protein kinase D1 (Homo sapiens). Particulars: at 1 µM.
The target in test [10] is T3, Serine/threonine-protein kinase D2 (Homo sapiens) (UniProt Q9BZL6).
T3 sequence (whole entry): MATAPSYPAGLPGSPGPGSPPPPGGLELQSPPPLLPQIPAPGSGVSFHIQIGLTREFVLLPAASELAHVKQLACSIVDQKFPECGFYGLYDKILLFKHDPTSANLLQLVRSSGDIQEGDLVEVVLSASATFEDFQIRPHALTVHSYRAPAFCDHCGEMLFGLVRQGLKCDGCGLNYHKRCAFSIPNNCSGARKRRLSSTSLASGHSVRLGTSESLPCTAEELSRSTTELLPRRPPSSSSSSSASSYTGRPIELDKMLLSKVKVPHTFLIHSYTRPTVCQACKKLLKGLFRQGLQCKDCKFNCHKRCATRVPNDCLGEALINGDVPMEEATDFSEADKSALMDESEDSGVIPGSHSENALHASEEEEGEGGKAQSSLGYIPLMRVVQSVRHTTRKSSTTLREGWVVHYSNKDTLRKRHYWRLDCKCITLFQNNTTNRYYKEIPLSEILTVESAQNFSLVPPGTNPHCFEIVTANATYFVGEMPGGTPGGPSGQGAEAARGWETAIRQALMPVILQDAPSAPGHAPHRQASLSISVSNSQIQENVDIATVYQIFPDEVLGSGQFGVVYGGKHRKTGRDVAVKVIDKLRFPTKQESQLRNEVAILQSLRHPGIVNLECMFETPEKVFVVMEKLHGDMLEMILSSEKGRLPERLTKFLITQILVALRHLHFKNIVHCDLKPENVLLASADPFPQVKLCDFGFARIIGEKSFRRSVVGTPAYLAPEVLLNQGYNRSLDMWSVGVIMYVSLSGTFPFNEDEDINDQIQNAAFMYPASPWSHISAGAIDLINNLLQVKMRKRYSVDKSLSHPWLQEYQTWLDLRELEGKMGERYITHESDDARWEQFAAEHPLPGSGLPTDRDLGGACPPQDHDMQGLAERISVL
Conditions: at 0.1 µM.

The target of test [11] is T3, Serine/threonine-protein kinase D2 (Homo sapiens). Particulars: at 1 µM.
Test [12] deals with T4, Serine/threonine-protein kinase D3 (Homo sapiens) (UniProt O94806).
T4 sequence (whole entry): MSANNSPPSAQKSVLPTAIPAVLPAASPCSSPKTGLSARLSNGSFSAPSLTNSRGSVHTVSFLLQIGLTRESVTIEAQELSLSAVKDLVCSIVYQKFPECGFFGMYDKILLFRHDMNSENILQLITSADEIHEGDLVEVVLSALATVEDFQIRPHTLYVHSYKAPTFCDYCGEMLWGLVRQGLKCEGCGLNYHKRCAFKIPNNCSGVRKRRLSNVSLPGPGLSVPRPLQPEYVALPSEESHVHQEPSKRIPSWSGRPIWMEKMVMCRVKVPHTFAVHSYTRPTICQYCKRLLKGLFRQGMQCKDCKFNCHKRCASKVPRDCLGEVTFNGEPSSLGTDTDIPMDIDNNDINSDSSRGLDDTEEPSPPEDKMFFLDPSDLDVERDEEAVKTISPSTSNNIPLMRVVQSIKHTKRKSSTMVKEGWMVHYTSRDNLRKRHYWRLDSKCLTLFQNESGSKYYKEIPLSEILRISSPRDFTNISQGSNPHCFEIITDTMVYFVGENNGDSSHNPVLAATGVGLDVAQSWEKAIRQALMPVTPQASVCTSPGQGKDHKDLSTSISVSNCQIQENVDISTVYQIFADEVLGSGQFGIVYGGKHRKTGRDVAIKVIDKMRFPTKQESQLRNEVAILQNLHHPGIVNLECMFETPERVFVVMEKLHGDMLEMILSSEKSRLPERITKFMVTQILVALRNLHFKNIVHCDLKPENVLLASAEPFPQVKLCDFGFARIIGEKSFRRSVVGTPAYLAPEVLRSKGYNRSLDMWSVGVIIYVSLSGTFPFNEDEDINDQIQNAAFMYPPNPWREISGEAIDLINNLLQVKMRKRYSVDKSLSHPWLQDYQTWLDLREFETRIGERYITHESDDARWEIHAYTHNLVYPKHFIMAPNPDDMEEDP
Conditions: at 0.1 µM.

In test [13] the target is T4, Serine/threonine-protein kinase D3 (Homo sapiens). Particulars: at 1 µM.
Test [14] concerns the target T5, cGMP-dependent protein kinase 1 (Homo sapiens) (UniProt Q13976).
T5 sequence (whole entry): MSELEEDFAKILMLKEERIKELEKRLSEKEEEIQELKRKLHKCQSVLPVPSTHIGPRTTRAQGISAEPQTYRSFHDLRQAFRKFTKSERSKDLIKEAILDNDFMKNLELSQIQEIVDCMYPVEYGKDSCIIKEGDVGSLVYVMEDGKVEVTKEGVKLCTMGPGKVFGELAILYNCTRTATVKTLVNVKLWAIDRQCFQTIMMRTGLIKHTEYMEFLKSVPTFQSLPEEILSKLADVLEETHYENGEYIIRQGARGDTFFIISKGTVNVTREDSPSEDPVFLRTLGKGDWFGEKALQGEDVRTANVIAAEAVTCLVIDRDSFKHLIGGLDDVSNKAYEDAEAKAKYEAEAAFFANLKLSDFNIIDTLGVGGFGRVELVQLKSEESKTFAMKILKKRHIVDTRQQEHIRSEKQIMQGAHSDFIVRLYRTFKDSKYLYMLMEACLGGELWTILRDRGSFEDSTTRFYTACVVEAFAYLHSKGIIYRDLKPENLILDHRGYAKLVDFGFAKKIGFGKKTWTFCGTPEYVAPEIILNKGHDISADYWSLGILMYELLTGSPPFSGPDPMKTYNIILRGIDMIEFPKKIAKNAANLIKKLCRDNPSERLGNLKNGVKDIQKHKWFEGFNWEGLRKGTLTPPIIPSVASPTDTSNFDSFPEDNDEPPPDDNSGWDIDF
Conditions: at 0.1 µM.

Test [15] addresses T5, cGMP-dependent protein kinase 1 (Homo sapiens). Conditions: at 1 µM.
Test [16] has as its target T6, cGMP-dependent protein kinase 2 (Homo sapiens) (UniProt Q13237).
T6 sequence (whole entry): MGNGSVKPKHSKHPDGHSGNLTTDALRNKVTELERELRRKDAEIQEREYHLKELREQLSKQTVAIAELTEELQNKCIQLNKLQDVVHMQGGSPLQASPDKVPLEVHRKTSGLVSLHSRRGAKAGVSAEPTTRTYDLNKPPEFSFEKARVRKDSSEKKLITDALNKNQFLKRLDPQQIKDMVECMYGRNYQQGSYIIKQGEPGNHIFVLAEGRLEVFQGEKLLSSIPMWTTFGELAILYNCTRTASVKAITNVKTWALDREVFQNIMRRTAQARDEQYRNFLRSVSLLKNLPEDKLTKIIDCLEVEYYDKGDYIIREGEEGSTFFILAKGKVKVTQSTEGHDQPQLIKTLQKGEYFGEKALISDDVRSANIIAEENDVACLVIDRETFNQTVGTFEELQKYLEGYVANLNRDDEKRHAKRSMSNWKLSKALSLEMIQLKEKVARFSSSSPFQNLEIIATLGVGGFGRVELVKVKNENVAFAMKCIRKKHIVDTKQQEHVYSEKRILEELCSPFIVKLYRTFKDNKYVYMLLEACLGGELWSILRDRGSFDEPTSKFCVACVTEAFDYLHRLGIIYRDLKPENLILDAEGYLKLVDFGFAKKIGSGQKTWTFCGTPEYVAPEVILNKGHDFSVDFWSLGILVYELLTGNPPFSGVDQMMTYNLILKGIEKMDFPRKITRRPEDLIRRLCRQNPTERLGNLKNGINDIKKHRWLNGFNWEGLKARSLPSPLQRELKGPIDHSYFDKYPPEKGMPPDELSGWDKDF
Conditions: at 0.1 µM.

Test [17] deals with T6, cGMP-dependent protein kinase 2 (Homo sapiens). Particulars: at 1 µM.
For test [18], the target named is T7, cAMP-dependent protein kinase catalytic subunit PRKX (Homo sapiens) (UniProt P51817).
T7 sequence (whole entry): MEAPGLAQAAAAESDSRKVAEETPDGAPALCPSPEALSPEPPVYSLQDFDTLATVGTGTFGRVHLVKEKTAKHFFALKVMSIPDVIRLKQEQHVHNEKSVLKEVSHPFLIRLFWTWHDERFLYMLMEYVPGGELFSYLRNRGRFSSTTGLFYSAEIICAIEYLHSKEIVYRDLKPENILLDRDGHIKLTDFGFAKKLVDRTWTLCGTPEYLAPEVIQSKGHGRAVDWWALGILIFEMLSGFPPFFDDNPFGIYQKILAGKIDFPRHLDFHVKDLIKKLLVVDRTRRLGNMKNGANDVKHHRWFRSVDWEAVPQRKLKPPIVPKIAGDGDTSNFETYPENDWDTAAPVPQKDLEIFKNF
Conditions: at 0.1 µM.

Test [19] concerns the target T7, cAMP-dependent protein kinase catalytic subunit PRKX (Homo sapiens). Conditions: at 1 µM.
Test [20] addresses Rho-associated protein kinase 1 (Homo sapiens) (UniProt Q13464). Particulars: at 0.1 µM.

Sequence of Protein kinase C theta type (Homo sapiens) (Q04759 whole entry, looked up): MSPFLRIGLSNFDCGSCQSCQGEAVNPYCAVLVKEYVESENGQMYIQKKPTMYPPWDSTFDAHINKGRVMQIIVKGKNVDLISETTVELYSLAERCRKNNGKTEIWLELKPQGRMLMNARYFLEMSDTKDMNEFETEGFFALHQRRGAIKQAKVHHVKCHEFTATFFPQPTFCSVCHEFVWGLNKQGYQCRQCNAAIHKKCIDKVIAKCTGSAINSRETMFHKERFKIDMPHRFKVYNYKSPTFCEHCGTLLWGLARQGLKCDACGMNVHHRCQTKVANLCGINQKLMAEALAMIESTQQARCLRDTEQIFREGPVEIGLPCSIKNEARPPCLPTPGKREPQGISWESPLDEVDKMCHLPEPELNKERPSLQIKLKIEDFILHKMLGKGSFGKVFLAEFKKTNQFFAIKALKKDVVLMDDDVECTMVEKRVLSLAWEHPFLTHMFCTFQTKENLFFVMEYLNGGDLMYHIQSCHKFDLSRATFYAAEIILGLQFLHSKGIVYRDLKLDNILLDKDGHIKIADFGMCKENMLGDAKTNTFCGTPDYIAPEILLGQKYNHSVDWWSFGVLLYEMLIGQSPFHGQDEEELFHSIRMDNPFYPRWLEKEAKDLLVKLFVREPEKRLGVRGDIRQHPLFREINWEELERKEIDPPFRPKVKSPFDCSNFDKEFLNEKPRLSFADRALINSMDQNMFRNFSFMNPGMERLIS
Sequence of Protein kinase C beta type (Homo sapiens) (P05771 2-671 limits assumed): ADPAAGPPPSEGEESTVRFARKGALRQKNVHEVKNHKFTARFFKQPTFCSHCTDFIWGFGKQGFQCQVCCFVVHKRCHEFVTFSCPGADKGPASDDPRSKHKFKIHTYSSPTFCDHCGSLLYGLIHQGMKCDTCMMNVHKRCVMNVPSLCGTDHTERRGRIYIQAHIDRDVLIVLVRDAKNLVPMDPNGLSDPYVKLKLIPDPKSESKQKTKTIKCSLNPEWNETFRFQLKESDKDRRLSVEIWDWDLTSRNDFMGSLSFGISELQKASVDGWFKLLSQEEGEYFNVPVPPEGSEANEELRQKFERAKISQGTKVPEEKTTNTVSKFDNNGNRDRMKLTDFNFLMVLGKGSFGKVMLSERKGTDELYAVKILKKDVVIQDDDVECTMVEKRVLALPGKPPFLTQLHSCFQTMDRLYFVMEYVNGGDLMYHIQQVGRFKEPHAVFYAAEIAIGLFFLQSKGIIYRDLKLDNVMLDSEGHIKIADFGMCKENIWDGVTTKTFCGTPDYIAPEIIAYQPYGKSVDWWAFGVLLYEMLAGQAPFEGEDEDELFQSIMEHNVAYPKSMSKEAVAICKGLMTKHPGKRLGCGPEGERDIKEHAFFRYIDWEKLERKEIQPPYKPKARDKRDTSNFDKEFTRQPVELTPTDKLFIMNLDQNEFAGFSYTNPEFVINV
Sequence of Rho-associated protein kinase 1 (Homo sapiens) (Q13464 2-1354 limits assumed): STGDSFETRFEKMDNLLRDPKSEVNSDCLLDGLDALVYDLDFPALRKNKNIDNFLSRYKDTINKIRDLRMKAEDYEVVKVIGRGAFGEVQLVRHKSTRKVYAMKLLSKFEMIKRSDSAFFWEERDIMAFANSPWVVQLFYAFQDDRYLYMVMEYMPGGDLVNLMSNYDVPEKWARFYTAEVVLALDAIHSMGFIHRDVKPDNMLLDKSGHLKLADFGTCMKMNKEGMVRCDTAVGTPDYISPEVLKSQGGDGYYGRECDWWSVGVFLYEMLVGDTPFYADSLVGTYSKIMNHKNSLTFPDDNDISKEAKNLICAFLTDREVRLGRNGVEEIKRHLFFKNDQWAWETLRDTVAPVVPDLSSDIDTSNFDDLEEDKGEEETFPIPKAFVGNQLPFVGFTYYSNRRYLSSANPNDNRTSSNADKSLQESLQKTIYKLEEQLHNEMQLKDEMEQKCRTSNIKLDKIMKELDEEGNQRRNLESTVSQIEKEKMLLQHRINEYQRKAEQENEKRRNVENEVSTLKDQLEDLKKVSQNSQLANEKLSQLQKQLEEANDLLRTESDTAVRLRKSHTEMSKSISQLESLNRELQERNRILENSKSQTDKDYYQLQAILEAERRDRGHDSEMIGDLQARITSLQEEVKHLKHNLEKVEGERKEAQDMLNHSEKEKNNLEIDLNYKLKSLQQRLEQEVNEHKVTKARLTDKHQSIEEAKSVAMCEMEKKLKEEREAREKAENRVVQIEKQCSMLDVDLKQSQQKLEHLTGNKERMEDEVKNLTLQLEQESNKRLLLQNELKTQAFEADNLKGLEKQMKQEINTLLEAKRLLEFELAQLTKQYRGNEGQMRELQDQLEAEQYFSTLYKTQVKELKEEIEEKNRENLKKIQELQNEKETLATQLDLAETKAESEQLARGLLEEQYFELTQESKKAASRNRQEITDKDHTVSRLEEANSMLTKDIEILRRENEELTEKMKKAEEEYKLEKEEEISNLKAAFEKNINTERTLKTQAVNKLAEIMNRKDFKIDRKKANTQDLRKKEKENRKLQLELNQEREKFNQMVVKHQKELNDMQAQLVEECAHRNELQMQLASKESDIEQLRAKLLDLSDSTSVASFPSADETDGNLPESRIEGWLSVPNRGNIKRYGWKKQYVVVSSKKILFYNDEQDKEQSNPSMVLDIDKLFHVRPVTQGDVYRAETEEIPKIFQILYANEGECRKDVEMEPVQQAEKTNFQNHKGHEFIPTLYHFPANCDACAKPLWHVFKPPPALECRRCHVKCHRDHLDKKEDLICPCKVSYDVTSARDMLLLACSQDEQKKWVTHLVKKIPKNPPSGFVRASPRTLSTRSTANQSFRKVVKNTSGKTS

On to `NS(=O)(=O)c1ccc(N/N=C2\C(=O)Nc3ccc(-c4cnco4)cc32)cc1`, for which the inhibition in [1] came out at 4.1%; in test [2], 1%; in test [3], 0.97%; in [4], 1.05%; in test [5], 2.96%; in [6], 0.38%. For the same compound, the inhibition in test [7] was 1.12%; in test [8], -1.79%; in test [9], 12.6%; in test [10] it was -0.15%; in test [11], 9.15%; in test [12], -1.69%. Also, the inhibition is 7.39% in test [13]; 2.42% in test [14]; 4.22% in test [15]; 1.06% in [16]; 12.7% in test [17]; 1.53% in test [18]. For the same compound, the inhibition in [19] worked out at 1.83%; in test [20], 6.06%.

As to `CS(=O)(=O)CCNCc1ccc(-c2ccc3ncnc(Nc4ccc(OCc5ccccc5)c(Br)c4)c3c2)o1`, the inhibition in test [1] is -0.13%; in test [2] it was 2.91%; in test [3] it was 2.72%; in test [4] it was 2.31%; in [5] it was 2.41%; in [6], 0.97%. Besides, the inhibition in test [7] is 1.27%; in test [8] it was 0.19%; in test [9] it was -0.25%; in [10], 0.64%; in [11], -2.34%; in [12], -0.06%. Further, the inhibition in [13] was -0.73%; in test [14], 3.47%; in [15] it was 0.89%; in test [16] it was 2.31%; in test [17], 1.31%; in [18], 2.17%. Besides, the inhibition in test [19] was 2.64%; in test [20], 1.36%.

(Values after ChEMBL document CHEMBL1961873, “Compounds: GSK PKIS; Assays: Nanosyn kinase panel” (2012).)
